The whole screen tested about 64,000 compounds, of which about 1,900 (3%) were called active.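 The calls were made as follows: active = fluorescence rise, raw or as B-score row- and column-corrected plate score, outside the 99.7% band of its plate's samples, either direction; inactive = the rest.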 Many of the other results were omitted from the sample, so actives are more common in it than they were.
System: Muscarinic acetylcholine receptor M1
Assay: M1 muscarinic receptor agonists, primary screen, CHO-M1 cells, Fluo-4 calcium, agonist mode (AID 626)
Conditions: Fluo-4 calcium fluorescence, at 10 µM, hits give high values

B-score, active:
COc1ccc(C(C(O)C(=O)c2c[nH]c3ccccc23)N2CCN(c3ccccc3)CC2)cc1 (centres undefined) 3.3
O=C(Nc1nc(-c2ccc3c(c2)OCO3)cs1)c1ccncc1 5.34
COCCn1c(CN2CCC(Cc3ccccc3)CC2)nc2c1c(=O)n(C)c(=O)n2C 3.45
O=C(COC(=O)CCc1c[nH]c(=O)[nH]1)Nc1ccccc1Cl 2.4
Fc1ccc2[nH]c3c(N4CCSCC4)ncnc3c2c1 12.1
O=C(O)c1ccc(COCC(F)(F)F)cc1 3
COc1ccc(C(=O)OCC(=O)c2ccc(C)c(S(=O)(=O)N3CCOCC3)c2)cc1OC 11.4
CC(C[N+](C)(C)C)OC(N)=O (centres undefined) 67.7
CCOc1cc(N2CCOCC2)c(OCC)cc1NC(=O)COc1cccc2cccnc12 4.8
COCCNC(=O)C(c1ccc(C)o1)N(Cc1cccs1)C(=O)c1snc(C(N)=O)c1N (centres undefined) 2.74
COc1ccc2[nH]c(=O)c(CN(CC3CCCO3)C(=O)Nc3ccccc3)cc2c1 (centres undefined) 2.9
Cn1c(C(=O)NCCc2ccsc2)cc2c(=O)n(C)c3ccccc3c21 3.97
COc1ccccc1Cc1nc(-c2ccc(C)cc2)no1 3.86
CC1CCCC(C)N1C(=O)CN1CCN(c2nc(-c3ccc(F)cc3)cs2)CC1 (centres undefined) 2.64
O=C(CC1Nc2ccccc2NC1=O)Nc1ccccc1 (centres undefined) 3.46
COc1ccc(Nc2oc(-c3ccccc3Cl)nc2C#N)cc1 37.2
COc1ccccc1Oc1ccc(S(=O)(=O)Nc2cccnc2)cc1 14.6
N#CC1=C(N)Oc2c(sc3ccccc23)C1c1ccco1 (centres undefined) 52
COc1cc(C(=O)Nc2oc(-c3ccccc3)c(-c3ccccc3)c2C#N)cc(OC)c1OC 3.33

B-score, inactive:
O=C(CCC(=O)OCC(F)(F)C(F)F)NCc1ccccc1 -1.45
CCn1c(CNc2ccc(OC)cc2)nnc1SCC(=O)c1ccc(OC)cc1 0.245
Cc1ccnc(NC(=O)c2ccc(NC(=O)c3ccco3)cc2)c1 1.71
CCOC(=O)C1CCN(C(=O)C2CCN(S(=O)(=O)c3c(C)noc3C)CC2)CC1 -0.00598
O=C(Nc1ccccc1-c1nnn(CC(=O)N2CCN(c3ccccc3)CC2)n1)c1cccs1 -0.15
COc1ccc(CNC(=O)c2cc3c(=O)n4ccccc4nc3n(CC3CCCO3)c2=N)cc1 (centres undefined) 0.00619
CCN1CCCC1CNc1ncnc2c1[nH]c1ccc(F)cc12 (centres undefined) 0.0374
CCOc1ccc(C2C(C(=O)O)c3ccccc3C(=O)N2CCN2CCOCC2)cc1 (centres undefined) 0.0396
COc1ccc(C(=O)CSc2nccc(=O)[nH]2)cc1 1.27
CN1CCN(c2ccc(NC(=O)COc3ccc(Cl)cc3Cl)cc2)CC1 -0.55
Cc1ccc2cc(C#N)c(SCC(=O)NCC3CCCO3)nc2c1C (centres undefined) 0.58
CC(=O)N(CN1C(=O)C2CC=CCC2C1=O)c1cccc(Cl)c1 (centres undefined) -1.96
O=C(Nc1ccc(F)cc1)c1cccnc1N1CCOCC1 0.0065
Cc1cc(C)n(C(=O)c2ccc(C)c(S(=O)(=O)N3CCOCC3)c2)n1 -0.672
CCS(=O)(=O)N1CCCC(C(=O)NCCCN(C)Cc2ccccc2)C1 (centres undefined) 0.0256
CC1CCN(Cc2nc3c(c(=O)n(C)c(=O)n3C)n2CCc2ccccc2)CC1 0.945
COc1cccc(OCCOc2cccc(/C=N/n3cnnc3)c2)c1 0.112
O=C(c1ccccc1)N1CCN(C(=O)N2CCCCC2)CC1 -0.157
COc1ccc(C(=O)N(Cc2ccc(N(C)C)cc2)C2CCS(=O)(=O)C2)cc1 (centres undefined) 0.609
CCOc1cc(S(=O)(=O)NC2CC(C)(C)NC(C)(C)C2)ccc1F -1.83
Cc1nc2ccccc2c2oc(C(=O)NCCCN3CCC(C)CC3)cc12 0.3
CS(=O)(=O)c1ccc2nc(NC(=O)C3CCCCC3)sc2c1 0.229
CCOc1ccc(N2C(=O)CC(N(O)c3ccccc3)C2=O)cc1 (centres undefined) 0.335
COCCOC(=O)C1=C(C)NC(=O)CC1c1cc2c(cc1Br)OCO2 (centres undefined) 0.114
CCOC(=O)CNC(=O)CN1C(=O)CCSc2ccccc21 -0.158
COc1ccc(NC(=O)C2CCCN(S(=O)(=O)c3cccc4cccnc34)C2)cc1 (centres undefined) 0.324
O=C(Nc1nnc(CCc2ccccc2)s1)C1CCCO1 (centres undefined) -0.799
CC(=O)Nc1ccc(S(=O)(=O)N2CCN(CCCOc3cc(C)ccc3C)CC2)cc1 -0.692
Cc1ccc(CNC(=O)CN2CCN(Cc3ccc(Cl)cc3)C2=O)cc1 -0.559
CN(C)S(=O)(=O)c1cccc(C(=O)Nc2cccnc2)c1 0.0444
O=C(CC1Oc2ccccc2NC1=O)NCCCN1CCN(Cc2ccccc2)CC1 (centres undefined) -0.153
OCc1nc(CO)n(Cc2ccccc2)n1 -0.345
CC(C)(C)n1nnnc1C(c1cccs1)N(Cc1cccnc1)CC1CCCO1 (centres undefined) 0.0241
COc1ccc(S(=O)(=O)N2CCN(C(=O)c3cccs3)CC2)cc1OC -1.5
CCOC(=O)CSC1=C(C#N)C(c2ccco2)C(C(=O)OCc2ccccc2)=C(C)N1 (centres undefined) -0.00433
Cc1cccc2cc(CN(Cc3nnnn3Cc3ccccc3)C3CCCC3)c(=O)[nH]c12 0.299
CC1CCCC(C)N1CCCNC(=O)c1cc2c(=O)n(C)c3ccccc3c2n1C (centres undefined) 0.176
Fc1ccc2[nH]c3c(N4CCN(Cc5ccc6c(c5)OCO6)CC4)ncnc3c2c1 6.32
COc1ccc(-c2c3c(=O)n(C)c(=O)n(C)c3cn2-c2cccc(OC)c2)cc1 0.091
COc1ccc(-c2csc(N3CCN(Cc4ccc5c(c4)OCO5)CC3)n2)cc1 -0.173
N#Cc1c(NC(=O)CCCN2C(=O)c3ccccc3C2=O)oc(-c2ccccc2)c1-c1ccccc1 -0.449
O=S1(=O)CC(NCc2ccccc2)C(Nc2ccc(Cl)cc2)C1 (centres undefined) -0.0591
Clc1cccc(-c2nc3nc4ccccc4nc3n2Cc2ccco2)c1 2.1
Cc1cc(C)c2nc(N3CCCC3)c(C#N)cc2c1 0.391
CCOC(=O)C1CCN(C(=O)Nc2ccc(Cl)cc2)CC1 0.00389
O=C(Nc1cccc(C(=O)N2CCCC2)c1)c1ccccc1 0.113
CCOC(=O)C1CCN(C(=O)c2oc3ccc(S(=O)(=O)N4CCCCCC4)cc3c2C)CC1 1.57
CN1CCN(CC(=O)Nc2sc3c(c2C#N)CCC(C(C)(C)C)C3)CC1 (centres undefined) -0.211
Cc1cccc(CC(=O)Nc2c3c(nn2-c2cccc(Cl)c2)CS(=O)C3)c1 (centres undefined) -1.33
CCOC(=O)[C@H]1CCC[C@@H](NS(=O)(=O)c2ccc(NC(C)=O)cc2)C1 -0.507
COc1ccc(-c2ccc(-c3noc(-c4ccncc4)n3)c(OC)n2)cc1 -0.565
CC1CCCCN1CC(=O)NCc1ccc2c(c1)OCO2 (centres undefined) -0.147
COc1ccc(-c2c3c(=O)n(C)c(=O)n(C)c3cn2NC(C)=O)cc1 0.218
C=CCn1c2ccccc2c2nnc(SC(CC)C(=O)Nc3nc(C)c(C(=O)OCC)s3)nc21 (centres undefined) 1.41
CCOC(=O)Nc1ccc2c(c1)N(C(=O)CN1CCN3CCCC3C1)c1ccccc1CC2 (centres undefined) 0.0902
COc1ccccc1CNC(=O)CCCNS(=O)(=O)c1cccc2nsnc12 -0.144
Clc1ccc(CSc2nnc([C@@H]3CCCN3)o2)cc1 -0.196
CC(C)C[C@H](NC(=O)Nc1cccc(C(F)(F)F)c1)C(=O)O 0.0481
Cc1cc(Nc2ccccc2)n(CCC#N)n1 -0.373
CCOC(=O)NCc1ccc2c(c1)OCO2 0.801
CSc1ccc(Cl)c(C(=O)OCC(=O)N2CC(C)OC(C)C2)c1 (centres undefined) -0.691
O=C(c1ccc(=O)[nH]c1)N(Cc1ccco1)C1(C(=O)NC2CCCCC2)CCCCC1 0.118
O=C(CN1C(=O)COc2ccccc21)Nc1ccc(F)cc1 0.887
CSCCC(NC(=O)C1CCC(C)CC1)C(=O)NCc1ccco1 (centres undefined) -0.577
O=C(Nc1ccc(-c2nnc(-c3ccccc3)o2)cc1)C1CCCO1 (centres undefined) 0.124
NC(=S)c1ccc(C(N)=S)o1 2.43
CS(=O)(=O)N(Cc1nc2sc3c(c2c(=O)[nH]1)CCCC3)C1CCCCC1 -0.0154
COC(=O)Nc1ncc(CN2C(=O)c3ccccc3C2=O)s1 0.171
Cc1cccc2cc(CN(Cc3cccs3)C(c3nnnn3C3CCCC3)C(C)C)c(=O)[nH]c12 (centres undefined) -0.692
Cc1onc(-c2ccccc2Cl)c1C(=O)NCCn1ccc2ccccc21 -0.0968
Oc1c(C(c2ccco2)N2CCC3(CC2)OCCO3)sc2ncnn12 (centres undefined) -0.563
Cc1nc2ccc(S(=O)(=O)NC(C(=O)N3CCCCCC3)C(C)C)cc2s1 (centres undefined) 0.688
Cc1cc(C)c2cc(CN(Cc3cccs3)Cc3nnnn3CC3CCCO3)c(=O)[nH]c2c1 (centres undefined) -0.2
CCOc1cc(C2C(C(=O)OC)=CN(C3CCCC3)C=C2C(=O)OC)cc(Br)c1O -0.323
CCOC(=O)C1=C(C)NC(C)=C(C(=O)OCC)C1c1ccccn1 -0.0841

From PubChem BioAssay AID626 (Vanderbilt High Throughput Screening Facility, 2007)
